Screening results: PubChem, several laboratories
Only some compounds are listed: those with a hit (about 2% of all), similar ones and a draw of the others.
PKA-R1A activ – activates the PKA-R1A holoenzyme complex | PKA-R1A dissociation, Cy5-IP20 fluorescence polarization; scaled: DMSO 0%, 113 µM cGMP 100% | P00514+P68181 | activation, % at 11.4 µM | hit rate 0.083% among 340,000 | AID 504707;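 active means percent activation above the mean of all tested compounds plus 3 SD, cut at about 19% in these data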;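 further: higher means more PKAc released from R1A so a rise in polarization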
MsrA inhibitor – bovine MsrA inhibition; purified bovine MsrA, absorbance read-out; inhibition, % at 15.5 µM; hit rate 0.75% among 360,000;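 further: 0% = vehicle wells with enzyme and 100% = reference inhibitor wells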
Mot1-301 SUMO – inhibitors of SUMOylation pathway: yeast Mot1-301 growth rescue. growth rescue, % at 18.8 µM. S. cerevisiae Mot1-301 growth rescue, ATP luminescence, 38.5C; percent above DMSO median, 100 means doubled. hit rate 1% among 320,000. AID 2716;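 active means every valid replicate shows activation above 250% relative to neutral control wells; inactive means the rest, any valid replicate at or below 250%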;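 further: OY570 slx delta 5 strain wells were the positive control but not used for scaling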
MsrA act – activators of bovine methionine sulfoxide reductase A; purified bovine MsrA, absorbance read-out; activation, % at 10.6 µM; hit rate 0.3% among 360,000; AID 602163; in the data active means activation above about 7.5%;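 further: 0% = vehicle and 100% = reference activator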
PKA-R2B activ – PKA-R2B complex activation; P22694+P31323; PKA-R2B holoenzyme dissociation, Cy5-IP20 fluorescence polarization; R2B truncated from residue 108, S112A mutant; 0% DMSO only, 100% 113 µM cGMP; activation, % at 11.4 µM; hit rate 0.079% among 340,000; AID 504700;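 active means activation above a cutoff set at the mean over all compounds plus 3 SD, cut at about 18% in these data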;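 further: higher means more holoenzyme dissociation and a rise in polarization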
Target sequence (P31323 whole entry, looked up, other chains not shown, the tested form may be a part): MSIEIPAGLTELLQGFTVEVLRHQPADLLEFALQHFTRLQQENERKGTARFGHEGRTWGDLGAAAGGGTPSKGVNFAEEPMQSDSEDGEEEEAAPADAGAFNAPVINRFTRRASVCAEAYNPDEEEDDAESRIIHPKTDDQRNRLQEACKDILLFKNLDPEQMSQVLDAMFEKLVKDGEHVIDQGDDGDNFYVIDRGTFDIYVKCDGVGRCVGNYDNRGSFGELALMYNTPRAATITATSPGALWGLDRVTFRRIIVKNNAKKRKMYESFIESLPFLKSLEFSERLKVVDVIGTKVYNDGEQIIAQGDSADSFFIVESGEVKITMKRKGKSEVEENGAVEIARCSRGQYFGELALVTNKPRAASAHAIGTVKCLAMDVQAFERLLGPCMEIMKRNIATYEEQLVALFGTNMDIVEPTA
Yeast Mot1 SUMO – yeast SUMO pathway inhibition in dose response; S. cerevisiae Mot1-301 galactose growth, ATP luminescence, 24 h; -100 = growth of slx-deleted rescue strain; 2,300 tested, under 10 active; shares compounds with Mot1-301 SUMO; growth activity, percent, % at 42 µM; AID 493004;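 active means Signal drops as the depositor expects, and the fitted half-maximal dose is no more than ten times the top valid tested dose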;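 further: more negative values mean stronger growth rescue toward the control strain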
R2B FP artifact – counter-screen for PKA-R2B activators: fluorescence polarization artifacts. activation, % at 11.4 µM. FP artifact counterscreen. hit rate 6% among 270. shares compounds with PKA-R2B activ; in the data active means activation above about 20%;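 further: Cy5 labelled IP20 peptide probe with compound but no PKA protein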
PKA-R2B act conf – confirmation of human PKA-R2B complex activators | AID 504797 | activation, % at 11.4 µM | shares compounds with PKA-R2B activ | hit rate 9% among 270 | fluorescence polarization, activation; in the data active means activation above about 19%
Target sequence (P31323 whole entry, looked up): as the sequence (P31323 whole entry, looked up, other chains not shown, the tested form may be a part) above
MsrA conf – bovine MsrA inhibition, confirmed; shares compounds with MsrA inhibitor; purified bovine MsrA, absorbance read-out; inhibition, % at 15.5 µM; hit rate 41% among 2,300; AID 651822;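 further: coupled to thioredoxin reductase with NADPH and selenocystamine and DMSO as substrate; 0% = vehicle only and 100% = full effect of reference inhibitor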
* marks the source's active call; other numbers are inactive results; i = inactive; · = not tested or not shown; [ ] = another dose, or the depositor's remark. Unless noted, no stated cut-off is given here; in the data, active means inhibition above about 4.5%; inactive means the rest.

SMILES	PKA-R1A activ	MsrA inhibitor	Mot1-301 SUMO	MsrA act	PKA-R2B activ	R2B FP artifact	PKA-R2B act conf	others
Nc1nnc(Cc2cccc(Br)c2)s1	7	-2	-2	-2	20*	1	-4
CN(Cc1ccccc1)C(=O)c1ncn2c1c(=O)[nH]c1cccnc12	4	1	·	-7	5	·	·
CC(C)(C)c1ccc(C#C[C@@H]2C=C[C@H](O)[C@@H](COC(=O)Nc3ccccc3)O2)cc1	·	0	·	·	·	·	·
COc1ccc(OC)c(-c2nnc3n2N=C(c2ccc(OC)c(OC4CCOC4)c2)CS3)c1 (stereo not given)	1	3	-9	-1	19*	-1	-3
CCCN1C(=O)c2[nH]nc(-c3ccccc3)c2C1c1ccc(Br)cc1 (stereo not given)	·	0	·	·	·	·	·
COCCOCCOCCC(=O)NC1CC2CCC1(C)C2(C)C (stereo not given)	-10	-1	11	-2	6	·	·
N=C(N)Sc1nc(N2CCCCC2)nc(N2CCCCC2)n1	-6	-1	66	-5	-1	·	·
C=CCNc1nc2c(c(=O)[nH]c(=O)n2C)n1Cc1cccc(C)c1	10	-1	·	0	22*	2	5
O=c1[nH]nc(SCc2nnc(-c3cccc(Cl)c3)o2)n1C1CCCCC1	-7	-1	8	-3	19*	3	1
CCN(CCOC(=O)Nc1ccc(Cl)cc1)C(=O)Nc1ccc(Cl)cc1	·	-1	·	·	·	·	·
CCc1cccc2c(C(=O)COC(=O)c3ccc([N+](=O)[O-])s3)c[nH]c12	-1	2	145	0	6	·	·
CC1CN(Cc2nnc(-c3ccccc3)o2)CC(C)O1 (stereo not given)	-4	-1	6	-3	22*	4	2
CCOc1ccc(CC(=O)NCc2cn3c(C)csc3n2)cc1	-2	3	48	-2	22*	0	4
Cc1cc(C(=O)Nc2cccc([N+](=O)[O-])c2C)cs1	8	1	0	-3	-11	·	·
O=C(/C=C/c1cccs1)Nc1ccc([N+](=O)[O-])cc1	-5	2	10	-3	-5	·	·
Cc1ccsc1CNC12CC3CC(CC(C3)C1)C2	-13	0	25	6	21*	2	4
CC(C)(C)C(=O)Nc1nc(C2CCCN2S(=O)(=O)c2ccc(Cl)cc2)cs1 (stereo not given)	2	0	-18	2	19*	-1	1
CCOC(=O)C(C)N1N=C(/C=C/c2ccc(C)cc2)CCC1=O (stereo not given)	-5	3	2	-14	-5	·	·
Cc1cc(C)c(C2=NOC3c4ccccc4OCC23)c(C)c1 (stereo not given)	·	0	·	·	·	·	·
Cc1cccc2cc(CN(CCCO)C(=O)Nc3ccccc3Cl)c(=O)[nH]c12	-1	0	4	-2	23*	-1	3
O=C(NCCCN1CCOCC1)C1CC(=O)N(c2ccccc2)C1 (stereo not given)	6	1	37	-1	2	·	·
Cc1ccc(S(=O)(=O)N2[C@H](CC(=O)OCc3ccccc3)OC[C@@H]2C(C)C)cc1	·	-1	·	·	·	·	·
CC(=O)C1=C(C)N(Cc2ccc(Cl)cc2)C(=S)NC1c1ccc(Cl)cc1 (stereo not given)	·	1	·	·	·	·	·
CCN=C1NC(c2ccccc2)C(C(=O)OC)=C(C)N1Cc1ccc(C(F)(F)F)cc1 (stereo not given)	·	-2	·	·	·	·	·
COC(=O)C1=C(C)N(Cc2cccc(C(F)(F)F)c2)C(=NCc2ccc(C(F)(F)F)cc2)NC1c1cccc(F)c1 (stereo not given)	·	-1	·	·	·	·	·
SMILES	PKA-R1A activ	MsrA inhibitor	Mot1-301 SUMO	MsrA act	PKA-R2B activ	R2B FP artifact	PKA-R2B act conf	others
COc1ccc(OC)c(CN(CC(C)C)S(=O)(=O)c2ccccc2Br)c1	·	0	·	·	·	·	·
COc1ccc(OC)c(CC(NC(C)=O)C(=O)NC2CCN(c3c(Cc4ccccc4)c(C)nc4ncnn34)CC2)c1 (stereo not given)	1	1	-11	-5	21*	1	-5
Cc1cccc(C)c1NC(=O)C(NC=O)c1ccc(N(C)C)cc1 (stereo not given)	9	-1	40	-3	20*	-4	-1
O=C(NCCc1c[nH]c2ccccc12)c1ccc([N+](=O)[O-])o1	3	1	·	3	-1	·	·
COC(=O)[C@]12C[C@H](CC(=O)N3CCCCC3)C(=O)N(Cc3ccc4c(c3)OCO4)C1=C[C@H](C(C)(C)C)O[C@@H]2C	·	0	·	·	·	·	·
Cc1ccc(-c2cc(C(=O)O)c3ccccc3n2)s1	16	5.4*	891*	-2	1	·	·	Yeast Mot1 SUMO=-1;MsrA conf=3
NC(=N\N=Cc1ccccc1)/C(N)=N/N=Cc1ccccc1	·	2	·	-2	·	·	·
CC(=O)CNc1ccc(S(=O)(=O)N/N=C/c2ccccc2)cc1	-14	1	0	-8	-17	·	·
CCCCC(=O)N(C)c1c(CC)nc2c(OCC(=O)N3CCOCC3)cccn12	·	1	·	-2	·	·	·
COCCNC(=O)c1cc(-c2ccc3c(c2)OCO3)on1	7	-2	-10	0	18*	-2	1
CC(O)(c1cccc(F)c1)c1nc(-c2cccc3cccnc23)cs1 (stereo not given)	·	-1	·	-6	·	·	·
COC(=O)Cc1cnc(NC(=O)C2C3CCC(C3)C2C(=O)O)s1 (stereo not given)	4	-1	-9	-2	19*	2	4
CC(C)Cn1c(=O)c(C(=O)NCc2ccccn2)c(O)c2ccccc21	2	1	-21	-14	21*	-1	-4
COc1ccc(/C=C2\SC(=O)N(CC(=O)NNC(=O)c3ccccc3O)C2=O)cc1	15	2	-5	-4	20*	13	21*
Cn1c(CN2CCOCC2)nc2cc(NC(=O)COc3ccccc3)ccc21	-3	0	23	-3	1	·	·
COc1cccc(CC(NC(C)=O)C(=O)NC2CCN(C(=O)c3ccncc3)CC2)c1OC (stereo not given)	-5	-1	·	1	19*	6	2
CN(C)CCCn1cnc2c(c1=N)C(c1ccccc1)c1ccc3ccccc3c1O2 (stereo not given)	-4	0	-3	0	22*	2	2
CCC(=O)Nc1ccccc1N1CCN(c2ccc(F)cc2)CC1	-3	1	i	-2	19*	2	3
